# Test results published in article PMC5540273 (PLoS ONE, 2017).
# Key:
# Conditions in all cases: concentration: 1 μM, replicates: in singlicate; n = 1
# [1] = test system: TTK
# [2] = test system: TXK
# [3] = test system: TYK2(JH1domain-catalytic)
# [4] = test system: TYK2(JH2domain-pseudokinase)
# [5] = test system: TYRO3
# [6] = test system: ULK1
# [7] = test system: ULK2
# [8] = test system: ULK3
# [9] = test system: T1, VEGFR2
# T1 construct: gene KDR
# [10] = test system: T2, VPS34
# T2 construct: gene PIK3C3
# [11] = test system: VRK2
# [12] = test system: WEE1
# [13] = test system: WEE2
# [14] = test system: WNK1
# [15] = test system: WNK2
# [16] = test system: WNK3
# [17] = test system: WNK4
# [18] = test system: T3, YANK1
# T3 construct: gene STK32A
# [19] = test system: T4, YANK2
# T4 construct: gene STK32B
# [20] = test system: T5, YANK3
# T5 construct: gene STK32C
# 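Further: KINOMEscan kinase panel screen.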
SMILES,%Inh [1],%Inh [2],%Inh [3],%Inh [4],%Inh [5],%Inh [6],%Inh [7],%Inh [8],%Inh [9],%Inh [10],%Inh [11],%Inh [12],%Inh [13],%Inh [14],%Inh [15],%Inh [16],%Inh [17],%Inh [18],%Inh [19],%Inh [20]
O=C(O)COc1ncnc2cc(-c3ccc4[nH]ncc4c3)sc12,0%,14%,29%,55%,0%,43%,26%,33%,36%,27%,8%,0%,6%,7%,32%,1%,23%,12%,4%,14%
CCn1c(-c2ccccn2)nc2cnccc21 [SB-736398],0%,10%,21%,45%,0%,8%,0%,0%,0%,4%,26%,0%,0%,0%,3%,37%,36%,0%,0%,32%
COC(=O)c1c(-c2ccccc2)c2cc(OC)ccc2c(=O)n1Cc1ccccc1,14%,12%,7%,0%,0%,1%,0%,0%,7%,0%,0%,0%,9%,0%,0%,0%,0%,0%,4%,0%
CN(C)CCN(C)C(=O)c1cc(-c2ccncc2)c(-c2ccc(Cl)c(O)c2)o1.Cl.Cl [SB-710397],0%,4%,43%,45%,0%,13%,0%,9%,0%,0%,24%,0%,5%,15%,0%,38%,47%,49%,71%,35%
Cc1cccc(-c2nc(Nc3ccncc3)c3ccccc3n2)n1 [GW855857],10%,11%,8%,40%,0%,0%,0%,8%,0%,52%,0%,23%,8%,0%,0%,0%,0%,0%,0%,0%
Cl.NC(=O)c1cccc(Nc2nccc(Nc3ccc(Oc4cccc(Cl)c4)c(Cl)c3)n2)c1 [GW659008],29%,0%,39%,18%,10%,6%,0%,0%,0%,9%,0%,0%,12%,0%,0%,15%,0%,3%,2%,28%
Cc1cccc(-c2nc(Nc3ccc4[nH]ncc4c3)c3ccccc3n2)n1 [GW857175],3%,0%,11%,36%,0%,12%,8%,18%,23%,0%,0%,4%,0%,0%,51%,40%,50%,17%,0%,59%
Fc1cc(Cl)ccc1Nc1ccnc2cc(-c3ccc(CN4CCCCC4)o3)ccc12 [GW560116],0%,23%,27%,18%,0%,0%,0%,0%,6%,22%,38%,0%,4%,0%,0%,34%,49%,0%,0%,0%
O=C(Nc1ccc2c(c1)OCO2)NC1CCN(c2ccnc(Nc3ccc(F)cc3)n2)C1 (stereo not drawn) [GSK1379724],26%,43%,9%,33%,0%,9%,0%,16%,0%,0%,0%,11%,4%,8%,3%,31%,11%,9%,0%,5%
Nc1ncnc2[nH]c(-c3ccccc3)nc12 [AH5015],0%,34%,38%,99.3%,0%,33%,5%,20%,0%,0%,30%,0%,0%,10%,9%,13%,19%,98%,4%,9%
Cc1nnc(-c2ccc3occ(-c4ccc(S(C)=O)cc4)c3c2)[nH]1 (stereo not drawn),8%,0%,8%,59%,0%,4%,23%,14%,1%,88%,0%,0%,32%,0%,19%,0%,0%,0%,0%,0%
COc1ccc(Nc2nccc(-c3cccc(NC(=O)c4cc5cc(F)ccc5[nH]4)c3)n2)cc1 [GSK1229782],13%,17%,41%,47%,23%,16%,0%,23%,4%,33%,27%,33%,16%,11%,12%,31%,59%,3%,0%,30%
O=c1cc(N2CCOCC2)nc2n(Cc3cccc(Cl)c3Cl)ccn12 [GSK2286295],0%,19%,4%,0%,0%,12%,0%,0%,0%,97%,0%,3%,0%,0%,0%,0%,0%,16%,2%,0%
O=C(Nc1n[nH]c2cc(-c3cccc(F)c3F)ccc12)C1CC1 [SB-733894],1%,0%,1%,0%,0%,0%,51%,4%,20%,0%,0%,0%,0%,0%,0%,0%,0%,0%,0%,0%
C[C@@H]1CCCCN1c1cc(-c2ccc3c(N)n[nH]c3c2)nc(N)n1 [GSK2258759],0%,0%,0%,3%,0%,0%,0%,0%,0%,0%,0%,0%,13%,0%,6%,16%,39%,3%,0%,0%
Fc1cc(Cl)ccc1Nc1ccnc2cc(I)ccc12 [GW551191],0%,28%,13%,16%,18%,3%,0%,0%,6%,2%,0%,8%,0%,3%,11%,29%,16%,16%,11%,20%
COc1ccc2nc(-c3cccc(C)n3)nc(Nc3ccncc3)c2c1 [GSK204919],0%,9%,10%,82%,4%,4%,0%,2%,0%,0%,33%,0%,2%,5%,3%,8%,9%,19%,2%,18%
CCn1c(-c2cccnc2O)nc2cnccc21 [SB-736715],0%,0%,0%,0%,0%,0%,0%,0%,0%,0%,77%,0%,84%,0%,24%,0%,0%,0%,0%,0%
O=C(Nc1n[nH]c2nc(-c3nccs3)c(Br)cc12)C1CCCC1 [SB-742609],13%,27%,18%,31%,0%,5%,0%,18%,0%,0%,34%,0%,1%,10%,0%,19%,0%,4%,0%,28%
Cn1ccc2ncnc(Oc3ccc(Nc4nc5ccccc5[nH]4)cc3)c21,2%,0%,0%,0%,0%,0%,0%,0%,0%,0%,0%,0%,19%,0%,0%,0%,0%,0%,0%,2%
Cc1cc(N2Cc3ccccc3C2)nc(Nc2ccc(S(=O)(=O)N3CCOCC3)cc2)n1.Cl [GSK1669917],0%,0%,7%,0%,0%,0%,0%,0%,0%,0%,0%,3%,0%,0%,7%,2%,10%,7%,0%,0%
